From PubChem BioAssay (NCATS)
Results filed as inconclusive are left out. Active and inactive are the calls of the source. The call rests on the fitted dose curve; in most records, active means well fitted curve in the direction sought with a large enough effect; inconclusive means small, poorly fitted or top-dose-only effect, or another doubt; inactive means no such curve, though single readings can be large; an effect the other way counts as inactive or inconclusive.

Experiments:
[1] = target: Rap guanine nucleotide exchange factor 3 (Homo sapiens) (UniProt O95398); assay: Confirmatory qHTS for agonist of cAMP-regulated guanine nucleotide exchange factor 3 (EPAC1) (AID 1645881);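 further: EPAC1 catalysed release of BODIPY-GDP from Rap1B seen as fluorescence loss; 100% = effect of cAMP agonist control; nearly all actives have a fitted effect of over 75% in size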
Chain of Rap guanine nucleotide exchange factor 3 (Homo sapiens) (O95398 whole entry, looked up): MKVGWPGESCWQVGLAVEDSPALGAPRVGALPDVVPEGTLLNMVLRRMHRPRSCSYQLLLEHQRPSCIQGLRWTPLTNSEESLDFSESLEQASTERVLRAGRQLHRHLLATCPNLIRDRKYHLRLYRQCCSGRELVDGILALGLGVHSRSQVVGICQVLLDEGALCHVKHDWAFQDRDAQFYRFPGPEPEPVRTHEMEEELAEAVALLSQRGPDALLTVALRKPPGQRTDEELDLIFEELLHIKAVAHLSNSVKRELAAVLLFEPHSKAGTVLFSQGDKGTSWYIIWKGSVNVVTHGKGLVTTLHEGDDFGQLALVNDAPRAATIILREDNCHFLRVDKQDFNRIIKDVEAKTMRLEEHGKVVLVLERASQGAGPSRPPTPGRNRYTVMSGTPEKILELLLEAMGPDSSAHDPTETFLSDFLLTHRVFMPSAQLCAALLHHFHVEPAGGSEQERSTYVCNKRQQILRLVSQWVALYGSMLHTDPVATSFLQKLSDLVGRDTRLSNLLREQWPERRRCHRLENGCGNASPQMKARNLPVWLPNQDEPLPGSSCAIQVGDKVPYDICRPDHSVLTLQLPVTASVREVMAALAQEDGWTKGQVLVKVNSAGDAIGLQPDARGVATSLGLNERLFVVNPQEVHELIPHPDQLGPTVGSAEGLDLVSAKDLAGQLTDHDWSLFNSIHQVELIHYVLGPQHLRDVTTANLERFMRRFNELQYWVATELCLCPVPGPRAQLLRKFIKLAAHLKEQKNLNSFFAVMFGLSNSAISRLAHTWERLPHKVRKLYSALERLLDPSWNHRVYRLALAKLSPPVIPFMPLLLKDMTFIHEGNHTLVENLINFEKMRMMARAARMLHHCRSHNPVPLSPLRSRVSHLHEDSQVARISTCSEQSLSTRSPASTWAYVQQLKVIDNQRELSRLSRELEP

[2] = target: Rap guanine nucleotide exchange factor 4 (Homo sapiens) (UniProt Q8WZA2); assay: Confirmatory qHTS for agonist of cAMP-regulated guanine nucleotide exchange factor 4 (EPAC2) (AID 1645884);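 further: nucleotide exchange releases bodipy-GDP from Rap1 and this lowers its fluorescence; on the % scale 0 is the no-effect control and ±100 the full control effect; nearly all actives have a fitted effect of over 65% in size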
Chain of Rap guanine nucleotide exchange factor 4 (Homo sapiens) (Q8WZA2 whole entry, looked up): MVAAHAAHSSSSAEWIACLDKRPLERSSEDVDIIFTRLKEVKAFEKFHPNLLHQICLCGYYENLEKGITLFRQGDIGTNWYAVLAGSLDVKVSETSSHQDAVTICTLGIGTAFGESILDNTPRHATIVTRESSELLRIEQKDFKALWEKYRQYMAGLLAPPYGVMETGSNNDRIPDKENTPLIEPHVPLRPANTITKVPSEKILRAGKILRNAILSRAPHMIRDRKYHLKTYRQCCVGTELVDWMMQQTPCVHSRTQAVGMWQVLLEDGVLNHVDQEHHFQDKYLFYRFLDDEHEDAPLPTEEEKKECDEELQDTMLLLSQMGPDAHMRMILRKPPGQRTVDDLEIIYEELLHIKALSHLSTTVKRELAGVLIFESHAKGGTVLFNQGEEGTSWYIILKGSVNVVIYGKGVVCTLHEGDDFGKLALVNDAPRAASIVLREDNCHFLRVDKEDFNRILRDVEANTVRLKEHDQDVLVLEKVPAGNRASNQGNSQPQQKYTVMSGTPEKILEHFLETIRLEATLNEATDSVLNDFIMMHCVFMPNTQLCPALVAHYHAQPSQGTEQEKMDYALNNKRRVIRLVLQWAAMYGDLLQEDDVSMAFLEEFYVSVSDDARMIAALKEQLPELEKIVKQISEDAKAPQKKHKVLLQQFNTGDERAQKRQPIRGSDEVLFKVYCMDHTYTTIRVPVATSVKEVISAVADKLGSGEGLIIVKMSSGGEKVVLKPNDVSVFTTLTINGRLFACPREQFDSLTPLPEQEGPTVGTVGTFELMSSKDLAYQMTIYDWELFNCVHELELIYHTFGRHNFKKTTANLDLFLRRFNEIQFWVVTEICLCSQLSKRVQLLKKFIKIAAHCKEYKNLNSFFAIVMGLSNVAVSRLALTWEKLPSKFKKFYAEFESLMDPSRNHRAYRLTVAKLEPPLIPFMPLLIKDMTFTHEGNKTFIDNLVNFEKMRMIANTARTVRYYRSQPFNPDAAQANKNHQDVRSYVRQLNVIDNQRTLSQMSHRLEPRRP

[3] = target: Rap guanine nucleotide exchange factor 4 (Homo sapiens) (UniProt Q8WZA2); assay: Confirmatory qHTS for antagonist of cAMP-regulated guanine nucleotide exchange factor 4 (EPAC2) (AID 1645885); further: nearly all actives have a fitted effect of over 25% in size; further: potency means the concentration at half of the fitted maximal effect; on activity change, negative = inhibition: on the % scale 0 is the no-effect control and ±100 the full control effect
[4] = target: Rap guanine nucleotide exchange factor 3 (Homo sapiens) (UniProt O95398); assay: Counterscreen qHTS for antagonist of cAMP-regulated guanine nucleotide exchange factor 3 (EPAC1) (AID 1645888);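 further: fluorescence loss as bound BODIPY-GDP is released from Rap1B; % of control where 0% means no effect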
Outline: (§1)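 Rap1B–BODIPY-GDP (250 nM) with 50 uM GDP; compounds pin-transferred to 9.74 nM–152 uM final (activator) or from 7.32 nM upwards (inhibitor). Fluorescence Ex/Em 480/540 nm read at 5 and 30 min, then after adding cAMP or buffer, at room temperature.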

[5] = target: Rap guanine nucleotide exchange factor 3 (Homo sapiens) (UniProt O95398); assay: Counterscreen qHTS for agonist of cAMP-regulated guanine nucleotide exchange factor 3 (EPAC1) (AID 1645889); further: nearly all actives have a fitted effect of over 40% in size; further: potency means the concentration at half of the fitted maximal effect; on activation: % of control where 0% means no effect
Outline: as §1

Cc1cc(Cl)ccc1OC(C)C(=O)Nc1ccc(C(=O)Nc2ccccc2C(=O)O)cc1 (stereo not given)
inactive: Potency [1] | Potency [2] | Potency [3] | Potency [4] | Potency [5]

CC1(NC(=O)CCc2nc3sc4c(c3c(=O)[nH]2)CCCC4)CCS(=O)(=O)C1 (stereo not given)
inactive: Potency [1] | activation [2] 0.392% [at 17.1 µM, percent relative to cAMP agonist control] | Potency [3] | activity change, negative = inhibition [4] -17% [at 30.8 µM] | activation [5] 8.58% [at 30.8 µM]

CCOC(=O)C1=C(CC)OC(N)=C(C#N)C1c1ccc(F)cc1F (stereo not given)
inactive: Potency [1] | Potency [2] | Potency [3] | Potency [4] | Potency [5]

CC(=O)Nc1cccc(C(=O)/C=C/c2ccc(F)cc2)c1
inactive: Potency [1] | Potency [2] | Potency [3] | Potency [4] | Potency [5]

Cc1ccc(CNC(=O)c2c[nH]n3c(=O)c(Cc4ccc(Cl)cc4)c(C)nc23)cc1
inactive: Potency [1] | Potency [2] | Potency [3] | Potency [4] | Potency [5]

COC(=O)c1cc(Sc2c(Cl)cccc2Cl)ccn1
active: Potency [3] 30.1 µM
inactive: Potency [1] | Potency [2] | Potency [4] | Potency [5]

C[C@@H]1ON(C)[C@H]2C[C@H]3c4[nH]c5ccc(-c6ccc7c(c6)OCO7)cc5c4CCN3C(=O)[C@@H]12
inactive: Potency [1] | activation [2] 1.59% [at 17.1 µM, percent relative to cAMP agonist control] | Potency [3] | activity change, negative = inhibition [4] -7.04% [at 30.8 µM] | activation [5] 32% [at 30.8 µM]

O=C(O)/C(=C\c1ccc(-c2ccc(F)cc2)o1)c1ccccc1
inactive: Potency [1] | Potency [2] | Potency [3] | Potency [4] | Potency [5]

COc1ccc(-c2nc3ccccc3n2CCC(C)C)cc1OC
inactive: Potency [1] | Potency [2] | Potency [3] | Potency [4] | Potency [5]

C[C@H]1CN([C@@H](C)CO)C(=O)c2cccc(NC(=O)C3CC3)c2O[C@H]1CN(C)S(=O)(=O)c1ccccc1
inactive: Potency [1] | Potency [2] | Potency [3] | Potency [4] | Potency [5]

Cc1csc2c(=O)sc(NC(=O)c3cccs3)nc12
inactive: Potency [1] | Potency [2] | Potency [3] | Potency [4] | Potency [5]

Cc1nn(-c2ccc(F)cc2)c(-n2cccc2)c1C(=O)N1CCN(c2ccc(F)cc2)CC1
inactive: Potency [1] | Potency [2] | outcome [3] inactive [at 12.7 µM] | Potency [4] | Potency [5]

C=CCn1c(=NC(=O)c2sc3ccccc3c2Cl)sc2cc(S(N)(=O)=O)ccc21
inactive: Potency [1] | Potency [2] | Potency [3] | Potency [4] | Potency [5]

Cc1ccc(C)c(Cn2nc(-c3cc(C)ccc3C)ccc2=O)c1
inactive: Potency [1] | Potency [2] | Potency [3] | Potency [4] | Potency [5]

Cc1cc(NS(=O)(=O)c2ccc(Nc3nc(-c4ccc(O)cc4)cs3)cc2)no1
active: Potency [3] 26.9 µM
inactive: Potency [1] | Potency [2] | Potency [4] | Potency [5]

O=C(NCc1ccco1)c1c2c(nc3ccccc13)CCC2
inactive: Potency [1] | activation [2] 6.94% [at 17.1 µM, percent relative to cAMP agonist control] | Potency [3] | activity change, negative = inhibition [4] -4.49% [at 30.8 µM] | activation [5] 26.4% [at 30.8 µM]

COc1ccc(C(=O)Nc2ccccc2-c2nnn(CC(N)=O)n2)cc1
inactive: Potency [1] | Potency [2] | Potency [3] | Potency [4] | Potency [5]

O=C(O)c1ccccc1NC(c1ccccc1)c1ccc(Cl)cc1 (stereo not given)
inactive: Potency [1] | Potency [2] | Potency [3] | Potency [4] | Potency [5]

Cc1cccc(C)c1-c1ccc(CN2C(CC(C)C)C(=O)N(Cc3cn(CCO)nn3)CCS2(=O)=O)cc1 (stereo not given)
inactive: Potency [1] | activation [2] -6.44% [at 17.1 µM, percent relative to cAMP agonist control] | Potency [3] | activity change, negative = inhibition [4] 9.55% [at 30.8 µM] | activation [5] 18.7% [at 30.8 µM]

O=C(N/N=C/c1ccc(O)c([N+](=O)[O-])c1)C1CC1(c1ccccc1)c1ccccc1 (stereo not given)
inactive: Potency [1] | activation [2] 2.95% [at 17.1 µM, percent relative to cAMP agonist control] | Potency [3] | activity change, negative = inhibition [4] -23.6% [at 30.8 µM] | activation [5] 11.6% [at 30.8 µM]

Cc1cc2ccccc2n1CCNC(=O)C1CCCCC1
active: Potency [3] 95.3 µM
inactive: Potency [1] | Potency [2] | Potency [4] | Potency [5]

Cc1c(C(=O)OCC(C)C)[nH]c2c1C(=O)CC(c1ccco1)C2 (stereo not given)
inactive: Potency [1] | Potency [2] | Potency [3] | Potency [4] | Potency [5]

Cc1ccc(NC(=O)CN2C(=O)S/C(=C/c3ccc(O)c([N+](=O)[O-])c3)C2=O)cc1C
inactive: Potency [1] | Potency [2] | Potency [3] | Potency [4] | Potency [5]

COc1ccc(C(CCN(Cc2ccc(OC)c(OC)c2)C(C)=O)C(C)C)cc1 (stereo not given)
inactive: Potency [1] | Potency [2] | Potency [3] | Potency [4] | Potency [5]

CCO[C@@H]1OC(C(=O)N2CCN(Cc3ccc4c(c3)OCO4)CC2)=C[C@H](C2CCCCC2)[C@H]1CCCO
inactive: Potency [1] | Potency [2] | Potency [3] | Potency [4] | Potency [5]

COc1ccc(NC(=O)CSc2nc3sc4c(c3c(=O)n2-c2ccc(OC)cc2)CCN(C)C4)cc1
inactive: Potency [1] | activation [2] -8.15% [at 17.1 µM, percent relative to cAMP agonist control] | Potency [3] | activity change, negative = inhibition [4] -8.97% [at 30.8 µM] | activation [5] 31.5% [at 30.8 µM]

Cn1c(COc2ccccc2C(C)(C)C)nc2ccccc21
active: Potency [5] 15.8 µM
inactive: Potency [1] | Potency [2] | Potency [3] | Potency [4]

CCOc1cc(/C=N/NC(=O)CSc2nncn2C)ccc1OC(=O)c1ccc(Cl)cc1
inactive: Potency [1] | activation [2] 6.27% [at 17.1 µM, percent relative to cAMP agonist control] | Potency [3] | activity change, negative = inhibition [4] 0.431% [at 30.8 µM] | activation [5] 9.31% [at 30.8 µM]

O=c1cc(CSc2nc3ccccc3c(=O)[nH]2)c2ccc(O)cc2o1
inactive: Potency [1] | Potency [2] | Potency [3] | Potency [4] | Potency [5]

CCC(C(=O)O)N1C(=O)/C(=C/C(C)=C/c2ccccc2)SC1=S (stereo not given)
active: Potency [3] 75.7 µM
inactive: Potency [1] | Potency [2] | Potency [4] | Potency [5]

COc1ccc(C(=O)c2nccc3ccccc23)cc1
inactive: Potency [1] | Potency [2] | Potency [3] | Potency [4] | Potency [5]

CCN(C(=O)c1noc2c1COc1ccc(C)cc1-2)c1cccc(C)c1
inactive: Potency [1] | Potency [2] | Potency [3] | Potency [4] | Potency [5]

CC(C)(C)C(=O)Nc1cccc(C(=O)OCc2cc(=O)n3nc(C4CCCCC4)sc3n2)c1
inactive: Potency [1] | Potency [2] | outcome [3] inactive [at 12.7 µM] | Potency [4] | Potency [5]

Cc1csc(NC(=O)CSCC(=O)O)c1-c1nc2ccccc2s1
inactive: Potency [1] | Potency [2] | Potency [3] | Potency [4] | Potency [5]

COC(=O)c1nn(-c2ccccc2)c(Sc2ccc(OC)cc2)c1/C=N/O
inactive: Potency [1] | activation [2] -5.43% [at 17.1 µM, percent relative to cAMP agonist control] | Potency [3] | activity change, negative = inhibition [4] -27.4% [at 30.8 µM] | activation [5] 23% [at 30.8 µM]

O=C(Nc1cccnc1)c1c(O)c2cccc3c2n(c1=O)CC3
inactive: Potency [1] | activation [2] 9.2% [at 17.1 µM, percent relative to cAMP agonist control] | Potency [3] | activity change, negative = inhibition [4] -2.81% [at 30.8 µM] | activation [5] 22.3% [at 30.8 µM]

CC(C)(C)n1nc(Cc2cccc3ccccc23)c(C#N)c1N
inactive: Potency [1] | Potency [2] | Potency [3] | Potency [4] | Potency [5]

O=C(NCc1ccccc1)c1ccc2c(=O)[nH]c3c(C(=O)NCC4CCCO4)sc(=S)n3c2c1 (stereo not given)
inactive: Potency [1] | Potency [2] | Potency [3] | Potency [4] | Potency [5]

Cc1ccc(C)c(S(=O)(=O)N2CCN(C(=O)CCNC(=O)c3ccc(Br)cc3)CC2)c1
inactive: Potency [1] | Potency [2] | Potency [3] | Potency [4] | Potency [5]

O=C(NCC(c1ccco1)N1CCCC1)c1ccccc1Sc1ccc(C(F)(F)F)cc1[N+](=O)[O-] (stereo not given)
inactive: Potency [1] | Potency [2] | Potency [3] | Potency [4] | Potency [5]

COc1ccc2c(c1)c(=O)oc1c(C)c(OCc3cc(C(=O)O)oc3C)ccc12
inactive: Potency [1] | Potency [2] | Potency [3] | Potency [4] | Potency [5]

CC(C)C(=O)NC(c1ccccc1)c1cc([N+](=O)[O-])c2cccnc2c1O (stereo not given)
inactive: Potency [1] | activation [2] 4.72% [at 17.1 µM, percent relative to cAMP agonist control] | Potency [3] | activity change, negative = inhibition [4] -3.56% [at 30.8 µM] | activation [5] 39.4% [at 30.8 µM]

O=C(Cc1ccc(Cl)cc1)N/N=C/c1ccc(O)c(O)c1
inactive: Potency [1] | Potency [2] | Potency [3] | Potency [4] | Potency [5]

COc1cc(/C=C2/NC(=O)NC2=O)cc(Br)c1OCc1ccc(C(=O)O)cc1
inactive: Potency [1] | activation [2] -3.55% [at 17.1 µM, percent relative to cAMP agonist control] | Potency [3] | activity change, negative = inhibition [4] -4.68% [at 30.8 µM] | activation [5] 11.1% [at 30.8 µM]

COc1cc(/C=C2/SC(=S)N(c3c(C)n(C)n(-c4ccccc4)c3=O)C2=O)ccc1O
inactive: Potency [1] | activation [2] 9.4% [at 17.1 µM, percent relative to cAMP agonist control] | Potency [3] | activity change, negative = inhibition [4] -24.4% [at 30.8 µM] | activation [5] 11.7% [at 30.8 µM]
